ER stress death: ER stress cell death inhibition; relative survival (cellular ATP), % at 15 µg/mL (by protocol); AID 1010; 48,000 tested, 0.33% active; CSM14.1 thapsigargin ER stress survival, ATP luminescence;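 active = survival measured by cellular ATP above 50% at 15 µg/ml in the first screen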;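 also: cell death triggered by about 15 µM thapsigargin; ATP read 24 h after thapsigargin was added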
A number is an active result; - = inactive. This excerpt belongs to a sample that is enriched for hits.

SMILES	ER stress death
Nc1c(S(=O)(=O)c2ccccc2)sc2nc(-c3ccccc3)cc(-c3ccccc3)c12	-
CCC1=NN(C(=O)c2cccc(C)c2O)C(O)(c2ccc(Br)cc2)C1 (centres undefined)	-
Cc1ccc(S(=O)(=O)/N=C2/NC(=O)/C(=C/c3cc([N+](=O)[O-])ccc3Cl)S2)cc1	-
CSc1ccc(CN2CCN(C(=O)c3ccco3)CC2)cc1	-
CCOc1ccc(Nc2nc(-c3c(C)nc4sccn34)cs2)cc1	93.2
Cc1ccc(-n2c(C)cc(/C=N/NC(=O)c3ccncc3)c2C)cc1C	67.1
COc1ccc(C2Nc3ccccc3NC3=C2C(=O)CC(c2ccccc2)C3)cc1Br (centres undefined)	-
COc1ccc(C2Nc3ccc(C(=O)c4ccccc4)cc3NC3=C2C(=O)CCC3)c(OC)c1 (centres undefined)	-
CCN1C(=O)c2cccc3c(NC(=O)c4ccc(S(=O)(=O)N5CCCCCC5)cc4)ccc1c23	96.4
COc1ccc(C2CC(=O)C3=C(C2)Nc2ccccc2NC3c2ccc(O)cc2)cc1 (centres undefined)	-
O=C1CCCC2=C1C(c1ccc(O)cc1)Nc1ccc(C(=O)c3ccccc3)cc1N2 (centres undefined)	-
CCOc1ccc(S(=O)(=O)N(CC(=O)NCc2ccc(OC)cc2)c2ccc(C)cc2)cc1	-
CCOc1ccc(S(=O)(=O)N(CC(=O)Nc2ccccc2CC)c2ccc(C)cc2)cc1	-
O=C(O)C1C2CCC(O2)C1C(=O)N1CCN(C(c2ccccc2)c2ccccc2)CC1 (centres undefined)	-
O=C1CC(c2ccccc2)CC2=C1C(c1ccco1)Nc1ccccc1N2 (centres undefined)	-
CCOc1cccc(NC(=O)Nc2cccc(C(F)(F)F)c2)c1	-
O=C(C1CC1c1ccccc1)N1CCN(C(c2ccccc2)c2ccccc2)CC1 (centres undefined)	103.9
COc1ccc(C2CC(=O)C3=C(C2)Nc2ccccc2NC3c2ccc(OC)c(Br)c2)cc1 (centres undefined)	95.5
C=CCON1C(=O)C(=O)N(OCC=C)C2CCCCC21 (centres undefined)	-
Cc1cc(OCCCCCn2ccnc2)cc(C)c1Cl	-
Clc1cccc(OCCOCCN2CCOCC2)c1Cl	-
Cc1c(C(=O)Oc2c(Br)cc(Br)cc2Br)cccc1[N+](=O)[O-]	-
CC(C)(C)C1CCc2c(sc(NC(=O)c3ccncc3)c2C(N)=O)C1 (centres undefined)	-
CC1CCOP(=O)(C(Nc2cc(Cl)cc(Cl)c2)c2ccc(Br)cc2)O1 (centres undefined)	-
COc1ccc(C(=O)N2CCN(Cc3cc(OC)c(OC)c(OC)c3)CC2)cc1OC	-
SMILES	ER stress death
Cc1ccc(-c2ccccc2)n1-c1ccc2c(c1)OCO2	-
Cc1ccc(-c2noc(-c3cccc([N+](=O)[O-])c3C)n2)cc1	-
O=C(Nc1ccc(Cl)c(Cl)c1)c1ccc([N+](=O)[O-])o1	-
O=C(c1ccc([N+](=O)[O-])cc1)N1CCN(Cc2cccc3ccccc23)CC1	63.3
CCOC(=O)C1=C(C)N=c2s/c(=C\c3cccc([N+](=O)[O-])c3)c(=O)n2C1c1ccccc1F (centres undefined)	-
CCCOC(=O)c1c(NC(=O)/C=C/C(=O)O)sc2c1CCCC2	-
Cc1nc2ccc(Cl)cn2c1C(=O)NN=C1CCC(C(C)(C)C)CC1 (centres undefined)	-
O=C(O)C1C2C=CC(O2)C1C(=O)N1CCN(C(c2ccccc2)c2ccccc2)CC1 (centres undefined)	-
CC(C)(C)c1ccc(C(=O)NNC(=O)C(=O)Nc2ccccc2)cc1	-
O=C(COc1ccc2ccccc2c1)Nc1cccc(NC(=O)c2ccc(Cl)cc2Cl)c1	50.5
CCOc1cc(C2Nc3ccccc3NC3=C2C(=O)CC(c2ccc(OC)cc2)C3)cc(Br)c1O (centres undefined)	64.0
CCOc1ccc(Nc2nc(-c3ccccn3)cs2)cc1	-
CCOc1ccc(S(=O)(=O)N(CC(=O)Nc2ccccc2OCC)c2ccc(C)cc2)cc1	66.5
O=C(Nc1ccc(O)c(-c2nc3ccccc3s2)c1)c1cc([N+](=O)[O-])ccc1Cl	59.6
O=C(NCC1CCCO1)c1cc2nc(-c3ccccc3)cc(-c3ccccc3)n2n1 (centres undefined)	-
O=C(NC(=S)N1CCCCCC1)c1ccc(Br)cc1	-
CS(=O)(=O)N(CC(=O)Nc1ccccc1Cl)c1ccc(Oc2ccccc2)cc1	-
O=C1OC(c2ccccc2)=C/C1=C/c1ccc(-c2ccc([N+](=O)[O-])cc2)o1	-
COc1ccc(CN2CCN(Cc3cccn3C)CC2)c(OC)c1	-
COc1ccc(OCC(=O)Nc2c(C)cccc2C)cc1	-
Cc1cc(C)c(OCCCCn2ccnc2)c(C)c1	-
COc1ccc(C(=O)N2CCN(Cc3ccccc3)CC2)cc1[N+](=O)[O-]	-
O=C1CCCC2=C1C(c1ccc(F)cc1)Nc1ccc(C(=O)c3ccccc3)cc1N2 (centres undefined)	-
C=CCN1C(=O)/C(=C\c2ccc([N+](=O)[O-])o2)C(=O)NC1=S	-
O=C(O)c1c[nH]c2cc(N3CCOCC3)c(F)cc2c1=O	-
COc1ccc(OCCCCn2ccnc2)cc1	-
CCN1C(=O)c2cccc3c(NC(=O)c4ccc(Oc5ccccc5)cc4)ccc1c23	-
CCOc1ccccc1NC(=O)CN(c1ccc(C)cc1)S(=O)(=O)c1ccc(SC)cc1	-
Cc1ccccc1C(=O)NNC(=O)C(C)C	-
CCOc1ccc(Nc2nc(-c3c(C)nc4cc(C)ccn34)cs2)cc1	95.7

Screening data: PubChem, Sanford-Burnham Center for Chemical Genomics
